Measurements reported in PubChem BioAssay AID1159580 (chemical genetic matrix, 2015).
Values joined by “and” are separate entries in the source; they are usually repeats but may differ in a detail not shown here. Equal entries are not always repeated. About 2,000 (36%) of roughly 5,500 compounds were called active. About 18% were inconclusive and are not listed. Cut-off read from the data, not from the text of the source: active = normalized growth mostly below about 0.91 (no sharp cut-off); inconclusive = no clear call, values can overlap the other calls; inactive = mostly above about 0.92. The list shows a part of the results.

Assay: chemical genetic growth profiling, strain panel (AID 1159580);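 note: tested at 20 µM; growth read once vehicle control cultures reached saturation at 30 °C; 1 = growth at the plate median or of vehicle wells; lower values mean less growth of the strain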
Details: S. cerevisiae deletion strains, growth OD

Measured: normalized growth

CC(C)CCCC(C)C1CCC2C3CC(=O)[C@H]4C[C@@H](O)CC[C@]4(C)C3CC[C@]12C (stereo partly drawn)
active: locus YLR262C, strain YPT6 (second series), hits give low values 0.76
inactive: locus YAL021C, strain ccr4, hits give low values 0.997 | locus YAL026C, strain drs2, hits give low values 0.98 | locus YAL030W, strain snc1, hits give low values 1.01 | locus YBL061C, strain skt5, hits give low values 1 | locus YBR009C, strain hhf1, hits give low values 1 | locus YBR021W, strain FUR4, hits give low values 1.06 | locus YBR023C, strain chs3, hits give low values 1 | locus YBR171W, strain sec66, hits give low values 1 | locus YBR229C, strain ROT2, hits give low values 1.02 | locus YBR231C, strain swc5, hits give low values 0.975 | locus YBR279W, strain paf1, hits give low values 1.01 | locus YCL011C, strain gbp2, hits give low values 1.02 | locus YCL016C, strain dcc1, hits give low values 1.01 | locus YCL029C, strain bik1, hits give low values 1.01 | locus YCL061C, strain MRC1, hits give low values 1.01 | locus YCL069W, strain vba3, hits give low values 1.03 | locus YCR088W, strain abp1, hits give low values 1 | locus YDL005C, strain med2, hits give low values 1.01 | locus YDL035C, strain GPR1, hits give low values 1.01 | locus YDL040C, strain nat1, hits give low values 1.01 | locus YDL074C, strain BRE1, hits give low values 1.05 | locus YDL101C, strain DUN1, hits give low values 1.02 | locus YDL185W, strain tfp1, hits give low values 1.07 | locus YDL192W, strain arf1, hits give low values 1.02 | locus YDR001C, strain nth1, hits give low values 1.02 | locus YDR069C, strain doa4, hits give low values 1 | locus YDR101C, strain arx1, hits give low values 1.01 | locus YDR137W, strain rgp1, hits give low values 0.908 | locus YDR150W, strain NUM1, hits give low values 1 | locus YDR159W, strain sac3, hits give low values 0.963 | locus YDR162C, strain NBP2, hits give low values 1.04 | locus YDR195W, strain ref2 1.01 | locus YDR297W, strain sur2, hits give low values 1 | locus YDR318W, strain mcm21, hits give low values 1.01 | locus YDR334W, strain swr1, hits give low values 1.02 | locus YDR335W, strain msn5, hits give low values 1.02 | locus YDR388W, hits give low values 1.01 | locus YDR392W, strain spt3, hits give low values 0.942 | locus YDR502C, strain sam2, hits give low values 1.01 | locus YEL003W, strain gim4, hits give low values 1.01 | locus YEL037C, strain rad23, hits give low values 1 | locus YEL061C, strain CIN8 (second series), hits give low values 1.01 | locus YEL061C, strain CIN8, hits give low values 1 | locus YER015W, strain faa2, hits give low values 1 | locus YER016W, strain bim1, hits give low values 1.01 | locus YER110C, hits give low values 1 | locus YER111C, strain swi4, hits give low values 1 | locus YER155C, strain BEM2 (second series), hits give low values 1.07 | locus YER155C, strain BEM2, hits give low values 0.997 | locus YER167W, strain BCK2, hits give low values 1.03 | locus YFR010W, strain ubp6, hits give low values 1.02 | locus YGL078C, strain dbp3, hits give low values 1.01 | locus YGL086W, strain mad1, hits give low values 1.03 | locus YGL167C, strain pmr1, hits give low values 0.998 | locus YGL173C, strain kem1, hits give low values 1 | locus YGL227W, strain vid30, hits give low values 1.01 | locus YGL240W, strain doc1, hits give low values 0.904 | locus YGL248W, strain PDE1, hits give low values 1.01 | locus YGL253W, strain hxk2, hits give low values 1.02 | locus YGR135W, strain pre9, hits give low values 1 | locus YGR252W, strain gcn5, hits give low values 1.06 | locus YHR013C, strain ard1, hits give low values 1.01 | locus YHR027C, strain rpn1, hits give low values 1.01 | locus YHR030C, strain SLT2, hits give low values 1.02 and 1.05 | locus YHR079C, strain IRE1 (second series), hits give low values 0.99 | locus YHR079C, strain IRE1, hits give low values 1.04 | locus YHR094C, strain hxt1, hits give low values 1.01 | locus YHR129C, strain ARP1, hits give low values 1.02 | locus YHR142W, strain chs7, hits give low values 1.04 | locus YHR200W, strain rpn10, hits give low values 1.03 | locus YIL066C, strain RNR3, hits give low values 1.04 | locus YIL073C, strain SPO22, hits give low values 1.05 | locus YIL125W, strain kgd1, hits give low values 0.998 | locus YIR030C, strain dcg1, hits give low values 1.01 | locus YJL092W, strain hpr5, hits give low values 1.02 | locus YJL095W, strain BCK1 (second series), hits give low values 1.01 | locus YJL095W, strain BCK1, hits give low values 1.03 | locus YJL115W, strain asf1, hits give low values 0.991 | locus YJL129C, strain trk1, hits give low values 1.04 | locus YJL134W, strain LCB3, hits give low values 1.01 | locus YJL154C, strain vps35, hits give low values 1.02 | locus YJL164C, strain tpk1, hits give low values 1.01 | locus YJL166W, strain qcr8, hits give low values 1.06 | locus YJL168C, strain set2, hits give low values 1 | locus YJL187C, strain SWE1 (second series), hits give low values 1.01 | locus YJL187C, strain SWE1, hits give low values 1.02 | locus YJR043C, strain POL32, hits give low values 1.05 | locus YJR066W, strain TOR1, hits give low values 0.998 | locus YKL009W, strain mrt4, hits give low values 1.01 | locus YKL068W, hits give low values 1.02 | locus YKL085W, strain MDH1 (second series), hits give low values 1.01 | locus YKL085W, strain MDH1, hits give low values 1.01 | locus YKL160W, strain elf1, hits give low values 1.02 | locus YKL190W, strain CNB1, hits give low values 1.02 | locus YKR001C, strain vps1, hits give low values 1.02 | locus YKR026C, strain gcn3, hits give low values 1 | locus YKR091W, strain srl3, hits give low values 1.01 | locus YLL001W, strain dnm1, hits give low values 0.982 | locus YLL026W, hits give low values 0.999 | locus YLL041C, strain sdh2, hits give low values 1.01 | locus YLR027C, strain aat2, hits give low values 0.99 | locus YLR039C, strain RIC1, hits give low values 0.767 | locus YLR058C, strain SHM2, hits give low values 1.01 | locus YLR102C, strain apc9, hits give low values 1.01 | locus YLR113W, strain HOG1, hits give low values 0.986 | locus YLR221C, strain rsa3, hits give low values 0.991 | locus YLR258W, strain gsy2, hits give low values 0.994 | locus YLR262C, strain YPT6, hits give low values 0.831 | locus YLR268W, strain sec22, hits give low values 1.03 | locus YLR320W, strain mms22, hits give low values 1.02 | locus YLR330W, strain CHS5, hits give low values 1.01 | locus YLR342W, strain FKS1 (second series), hits give low values 1.02 | locus YLR342W, strain FKS1, hits give low values 1.01 | locus YLR357W, strain rsc2, hits give low values 1.04 | locus YLR370C, strain arc18, hits give low values 1.02 | locus YLR371W, strain rom2, hits give low values 1 | locus YLR384C, strain iki3, hits give low values 0.99 | locus YLR418C, strain cdc73, hits give low values 1.08 | locus YML016C, strain PPZ1, hits give low values 0.995 | locus YML032C, strain rad52, hits give low values 1 | locus YML120C, strain ndi1, hits give low values 1.02 | locus YML124C, strain tub3, hits give low values 1 | locus YMR058W, strain fet3, hits give low values 1.01 | locus YMR078C, strain ctf18, hits give low values 1.04 | locus YMR125W, strain sto1, hits give low values 1.02 | locus YMR129W, hits give low values 1 | locus YMR205C, strain PFK2, hits give low values 1.02 | locus YMR223W, strain ubp8, hits give low values 1.01 | locus YMR231W, strain pep5, hits give low values 1.02 | locus YMR307W, strain GAS1, hits give low values 1.12 | locus YNL067W, strain RPL9B, hits give low values 1.03 | locus YNL071W, strain lat1, hits give low values 1.02 | locus YNL183C, strain NPR1, hits give low values 1 | locus YNL209W, strain ssb2, hits give low values 1.01 | locus YNL233W, strain BNI4, hits give low values 1.04 | locus YNL248C, strain rpa49, hits give low values 1 | locus YNL250W, strain rad50, hits give low values 1 | locus YNL271C, strain bni1, hits give low values 1 | locus YNL298W, strain CLA4, hits give low values 1.01 | locus YNL307C, strain MCK1, hits give low values 1.04 | locus YNL322C, strain KRE1 (second series), hits give low values 1.01 | locus YNR049C, strain mso1, hits give low values 1 | locus YNR052C, strain pop2, hits give low values 0.997 | locus YOL006C, strain TOP1, hits give low values 1.14 | locus YOL012C, strain htz1 1.15 | locus YOL147C, strain pex11, hits give low values 1.01 | locus YOR001W, strain rrp6, hits give low values 0.969 | locus YOR061W, strain CKA2, hits give low values 1.02 | locus YOR069W, strain VPS5, hits give low values 1 | locus YOR070C, strain gyp1, hits give low values 0.989 | locus YOR080W, strain dia2, hits give low values 0.998 | locus YOR083W, strain WHI5, hits give low values 1.02 | locus YOR106W, strain vam3, hits give low values 1.02 | locus YOR136W, strain idh2, hits give low values 1 | locus YOR144C, strain elg1, hits give low values 1 | locus YOR184W, strain ser1, hits give low values 1.04 | locus YOR231W, strain MKK1, hits give low values 1.02 | locus YOR265W, strain rbl2, hits give low values 1 | locus YOR270C, strain vph1, hits give low values 1.04 | locus YOR290C, strain snf2, hits give low values 1.03 | locus YOR316C, strain cot1, hits give low values 1 | locus YPL051W, strain arl3, hits give low values 0.985 | locus YPL055C, strain LGE1, hits give low values 1.07 | locus YPL078C, strain atp4, hits give low values 1.02 | locus YPL106C, strain sse1, hits give low values 1.02 | locus YPL240C, strain hsp82, hits give low values 1.01 | locus YPL256C, strain CLN2, hits give low values 1.04 | locus YPR119W, strain clb2, hits give low values 1 | locus YPR141C, strain kar3, hits give low values 1.01 | locus YPR163C, strain tif3, hits give low values 1.01 | locus YPR167C, strain met16, hits give low values 0.995 | strain wtn01, hits give low values 1.03
